From PubChem BioAssay
RecA intein inh = Mtb RecA intein splicing inhibitors, primary screen, biochemical, fluorescence, HTS | inhibition, % (no concentration beside the values) | cell-free RecA intein splicing | AID 2221, 2009 | hit rate 0.75% among 290,000; in the data active = inhibition above about 30%;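 also: 0% = vehicle wells and 100% = reference inhibitor control wells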
Target sequence (P9WHJ3 whole entry, looked up): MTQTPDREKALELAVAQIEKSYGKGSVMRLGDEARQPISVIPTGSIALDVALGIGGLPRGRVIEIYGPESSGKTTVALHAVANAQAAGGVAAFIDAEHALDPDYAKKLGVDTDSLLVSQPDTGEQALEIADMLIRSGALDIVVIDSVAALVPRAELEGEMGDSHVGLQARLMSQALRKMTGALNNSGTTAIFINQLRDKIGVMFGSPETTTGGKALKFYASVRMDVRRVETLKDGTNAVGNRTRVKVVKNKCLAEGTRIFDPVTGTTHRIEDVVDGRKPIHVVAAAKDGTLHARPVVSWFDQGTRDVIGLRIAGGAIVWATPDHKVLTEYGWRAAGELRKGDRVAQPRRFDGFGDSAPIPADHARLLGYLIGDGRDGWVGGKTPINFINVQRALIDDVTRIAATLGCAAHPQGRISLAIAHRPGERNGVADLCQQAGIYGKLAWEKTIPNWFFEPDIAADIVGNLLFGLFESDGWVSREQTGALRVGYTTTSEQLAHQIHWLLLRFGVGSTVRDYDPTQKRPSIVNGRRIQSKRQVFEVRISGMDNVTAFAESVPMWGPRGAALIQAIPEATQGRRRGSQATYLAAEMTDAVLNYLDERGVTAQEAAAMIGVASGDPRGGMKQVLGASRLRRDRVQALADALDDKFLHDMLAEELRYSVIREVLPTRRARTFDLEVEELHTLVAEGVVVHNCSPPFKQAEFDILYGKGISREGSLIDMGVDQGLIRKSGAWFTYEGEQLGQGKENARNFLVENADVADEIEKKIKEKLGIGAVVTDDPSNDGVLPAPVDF
RmlCD inh 1536 = M. tuberculosis RmlC/RmlD coupled enzyme inhibitors, primary screen, biochemical, compound mixtures, 384-well, from 1536-well plates; hit rate 0.03% among 160,000; dTDP-4-dehydrorhamnose reductase (Mycobacterium tuberculosis (strain ATCC 25618 / H37Rv)) …; RmlC+RmlD coupled enzyme assay, percent inhibition; primary screen in compound mixtures; inhibition, % at 3.6 µM; AID 1533, 2009; in the data active = inhibition mostly above about 34%, no sharp cut-off
GFP chromophore = counter-screen: blocks GFP chromophore formation, dose response, counter-screen, biochemical, fluorescence, homogeneous; shares compounds with RecA intein inh; cell-free GFP chromophore formation; EC50, µM; hit rate 83% among 2,100; AID 434968, 2010; call rule not given here
The depositor's hits bear a star; . = not tested or not shown. This is a sample that favours compounds with a hit; in the whole collection about 0.77% have one here.

SMILES	RecA intein inh	RmlCD inh 1536	GFP chromophore
CCOc1cc(/C=N/O)ccc1OS(=O)(=O)c1ccc(C)cc1	1.7	.	.
Cn1c(CNC(=O)c2ccco2)nnc1SCC(=O)Nc1cccc(F)c1	4.7	33.5	.
CSc1cccc(NC(=O)N2CCc3ccc(NC(=O)c4ccccn4)cc3C2)c1	2.6	.	.
N#CC1=C(N)Oc2n[nH]c(-c3cccs3)c2C1c1ccsc1 (stereo not given)	90.5*	1.7	5.42*
CCOC(=O)C1CCN(C(=O)c2c(C)oc3c2C(=O)c2ccccc2C3=O)CC1	68.9*	.	4.71*
CCc1ccc(S(=O)(=O)N/N=C\c2ccc3c(c2)OCO3)cc1	3.0	.	.
CC1OC(Nc2ccc(N=Nc3ccccc3)cc2)C(O)C(O)C1O (stereo not given)	4.7	5.0	.
Cc1ccc(NC(=O)C2=C(c3ccccc3)S(=O)(=O)CCS2(=O)=O)cc1	94.5*	6.2	1.9*
COc1ccc(CC2=CC(=O)c3ccccc3C2=O)cc1	77.1*	.	8.48*
COc1cccc(N(C(=O)c2snc(C(N)=O)c2N)C(C(=O)NCC2CCCO2)c2cccs2)c1 (stereo not given)	0.5	.	.
CCOC(=O)c1nnc(-c2cccs2)nc1Oc1ccccc1C(=O)OC	10.2	.	.
COC(=O)C1=C(C)NC(=S)NC1c1ccc(OC(=O)c2ccco2)cc1 (stereo not given)	31.0*	2.9	>38
Cc1nc(COC(=O)c2cc(O)c3ccccc3c2O)cs1	56.0*	2.2	6.2*
CNC1=C(N(C(C)=O)c2ccc(Br)cc2)C(=O)c2ccccc2C1=O	72.9*	.	13*
COc1cc2[nH]c(=S)nc(NCc3ccc(Cl)cc3)c2cc1OC	7.3	.	.
O=C(O)CC1OCC=C2CN3CCC45C6=CC(=O)C(=O)C([N+](=O)[O-])=C6NC4C1C2CC35 (stereo not given)	85.2*	1.0	7.13*
COc1ccc(OC)c([C@@H]2OCCC=C[C@H]2C)c1	1.5	.	.
CN1C(=O)C(c2nnc(Nc3cccc4ccccc34)s2)C2CC1(C)Oc1ccccc12 (stereo not given)	.	-13.0	.
Cc1noc(C)c1COC(=O)CN(C)S(=O)(=O)c1ccc(Cl)cc1	-0.9	.	.
CCO/C=C1/C(=O)N(Cc2ccccc2)C(=O)c2ccccc21	36.3*	8.7	>12
S=C1Cc2ccccc2N1	87.7*	-0.7	1.24*
CCOC(=O)c1cnc(SCC(=O)Nc2ccc(NC(=O)CC)c(OC)c2)nc1N	-5.8	-6.0	.
CSc1cccc(NC(=O)CCCn2c(=O)c3cccn3c3cccnc32)c1	-5.1	.	.
Cc1nn(Cc2ccccc2)c2c1C(c1ccco1)C(C#N)=C(N)O2 (stereo not given)	54.6*	-3.0	23.2*
CCNc1nc(NC(C)C)nc(Oc2ccc(OCc3ccccc3)nn2)n1	1.9	-8.2	.
SMILES	RecA intein inh	RmlCD inh 1536	GFP chromophore
O=C(O)c1ccccc1-c1ccccc1C(=O)Nc1ccc(-c2nc3cc(Cl)ccc3o2)cc1	35.7*	12.6	16.9*
COc1cc(OC)c(NC(=O)/C=C/C(=O)O)cc1Cl	1.1	39.6	.
O=C(Nc1ccccc1Cl)c1ccc(S(=O)(=O)NCC2CCCO2)cc1 (stereo not given)	-0.7	.	.
Cc1csc(SCC(=O)Nc2cc(C(C)(C)C)nn2-c2ccccc2)n1	2.7	.	.
CC1CCN(S(=O)(=O)c2cccc(C(=O)NCC3CCCO3)c2)CC1 (stereo not given)	1.7	.	.
COc1ccccc1NC1=C(N2CCCCC2)C(=O)c2ccccc2C1=O	79.3*	.	17.4*
Cc1cc(C)nc(SCc2ccc(C(=O)N/N=C/c3cccnc3)cc2)n1	-0.7	-1.3	.
CCCCCCCCCCCCCCCCn1cc[n+](C)c1	47.6*	-13.1	12.1*
COCCNC(=O)C(=O)Nc1cc2c3c(c1)CC(=O)N3CCC2	-1.9	.	.
O=C1C2=C(c3ccccc31)[N+](=O)C1CCCCC1N2[O-] (stereo not given)	81.9*	-5.1	7.95*
CCOC(=O)c1cccc(NC(=O)C2CCCO2)c1 (stereo not given)	1.4	9.8	.
C[C@]12CCC(=O)C=C1CC[C@@H]1[C@@H]2[C@@H](O)C[C@]2(C=O)[C@@H](C(=O)CO)CC[C@@H]12	4.2	.	.
[O-][n+]1c2c(nc3c1-c1ccccc1C3O)CCCC2 (stereo not given)	40.7*	4.8	32.9*
CCOc1cc(C(c2c(C)[nH][nH]c2=O)c2c(C)[nH][nH]c2=O)ccc1OS(=O)(=O)c1ccc(C)cc1	97.4*	-12.6	0.493*
O=C(Nc1cccc2c1CCCC2)c1cccc(F)c1	2.1	.	.
NC(=O)C1CCN(C(=O)c2ccccc2SCC(=O)NCC2CCCCC2)CC1	0.8	.	.
CCC(C)C1Nc2ccc(C(=O)NCCc3ccc(OC)c(OC)c3)cc2NC1=O (stereo not given)	-1.5	.	.
C/C(CC(=O)NCc1ccco1)=N\NC(=O)c1ccc(Cl)cc1Cl	1.6	.	.
ONc1cccnc1-n1nc(C(F)(F)F)cc1C(F)(F)F	82.4*	.	>38
COc1ccc(-c2ccc(OC)c([C@H]3[C@@H]4C=CCC[C@@]4(C)C(=O)N3Cc3ccccc3)c2)cc1OC	8.7	.	.
O=[N+]([O-])c1cc(S(=O)(=O)C(F)(F)F)ccc1Sc1nc2ccccc2s1	84.6*	.	0.253*
NC(=O)c1ccsc1NC(=O)COC(=O)c1ccc(Cl)c(N)c1	-0.4	.	.
COC(=O)c1ccc(NC(=O)CSc2nnc(-c3ccccc3Br)n2-c2ccccc2)cc1	-0.5	.	.
COc1ccc2nc3ccccc3nc2c1N	64.0*	12.6	39.7*
Cc1cc(Nc2ccccc2)c2c([N+](=O)[O-])ccc(C)c2n1	70.7*	-12.1	11.8*
SMILES	RecA intein inh	RmlCD inh 1536	GFP chromophore
CC1=NN(c2ccc(S(=O)(=O)O)cc2C)C(=O)C1	91.3*	9.6	18.4*
CC(=O)NCCn1c(SCc2ccccc2C)nc2ccccc2c1=O	32.0*	-6.6	>38
c1ccc(-c2nc(N3CCCCCC3)c3ccccc3n2)nc1	32.2*	16.6	>38
CCOC(=O)c1c(NC(=O)CSc2nnc(-c3c[nH]c4ccccc34)n2CCOC)sc2c1CCCC2	31.7*	.	>38
CCOc1cc(NC(=O)c2ccccn2)c(OCC)cc1NC(=O)c1ccccc1	-3.8	6.7	.
COCCNC(=S)N1CCN(Cc2ccc3c(c2)OCO3)CC1	0.6	.	.
Cc1cc(Nc2ccc([N+](=O)[O-])cc2)c2ccccc2n1	-0.4	.	.
Cc1cc(C(=O)NCCCN2CCCC2=O)no1	-5.4	11.6	.
CC(=O)Nc1ccc(S(=O)(=O)NCC2CCC(C(=O)NCCCN3CCCC3=O)CC2)cc1 (stereo not given)	-3.2	8.4	.
CCOc1ccc(C(C(=O)NCC2CCCO2)N(C(=O)c2snc(C(N)=O)c2N)c2ccccc2F)cc1 (stereo not given)	-4.8	.	.
CCOC(=O)Cc1cnc(NC(=O)CSc2nc(N)cc(=O)[nH]2)s1	.	-1.6	.
CC(=O)Nc1ccc(NC(=O)C/C(C)=N/NC(=O)C(=O)N2CCCC2)cc1	25.3	.	.
O=[N+]([O-])c1cccc(-c2ccc(C(=S)N3CCOCC3)o2)c1	-4.6	-9.1	.
Cc1ccc(-n2[nH]c(C)c(/C=N/NC(=O)c3ccc(O)cc3O)c2=O)cc1	10.5	.	.
COc1ccc(Cc2nnc(NC(=O)CSc3ccc(C)cc3)s2)cc1OC	4.0	14.2	.
Cn1c(Cc2ccccc2)nnc1SCC(=O)N1CCOCC1	4.4	-3.2	.
COc1ccccc1NC(=O)CSc1nc(SC)ns1	4.4	.	.
